Test results reported in article PMC5913336, “True equilibrium measurement of transcription factor-DNA binding affinities using automated polarization microscopy”.

The sequences below were run against T1, Pan (Drosophila melanogaster, UniProt P91943 258-356) (assay: FP; 33 mM phosphate pH 7.0, 90 mM NaCl, 0.01% Tween 20, 0.1 mM DTT, 0.5% agarose; room temperature). Conditions: tags: N-GST (pGEX-6P-1, kept); dsDNA, one strand shown.
T1 sequence: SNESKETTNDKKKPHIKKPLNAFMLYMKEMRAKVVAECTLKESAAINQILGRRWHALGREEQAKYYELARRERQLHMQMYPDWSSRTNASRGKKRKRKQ
In the case of AGTGTTTGATAAA, the binding signal is reported as 2.49 Kd / Kd of best base at the position. With AGTCTTTTATAAA the binding signal was 3.15 Kd / Kd of best base at the position. In the case of AGTCGTTGATAAA, the binding signal is reported as 9.13 Kd / Kd of best base at the position. For AGTTTTTGATAAA, the binding signal was 5.89 Kd / Kd of best base at the position. With AGTCTATGATAAA the binding signal was 8.1 Kd / Kd of best base at the position. AGTCTTTGCTAAA was tested, and the binding signal was 2.06 Kd / Kd of best base at the position. In the case of AGTCATTGATAAA, the binding signal is reported as 7.68 Kd / Kd of best base at the position. For AGTCTTTGTTAAA, the binding signal was 4.66 Kd / Kd of best base at the position. For TGTCTTTGATAAA, the binding signal was 1.34 Kd / Kd of best base at the position. AGTCTTAGATAAA was tested, and the binding signal was 10.4 Kd / Kd of best base at the position. In the case of AGTATTTGATAAA, the binding signal is reported as 5.89 Kd / Kd of best base at the position. With AGTCTTTCATAAA the binding signal was 8.7 Kd / Kd of best base at the position. AGTCTGTGATAAA was tested, and the binding signal was 7.87 Kd / Kd of best base at the position. With CGTCTTTGATAAA the binding signal was 2.92 Kd / Kd of best base at the position. In the case of AGTCTTTGATTAA, the binding signal is reported as 1.63 Kd / Kd of best base at the position. With AGCCTTTGATAAA the binding signal was 2.89 Kd / Kd of best base at the position. AGGCTTTGATAAA was tested, and the binding signal was 4.74 Kd / Kd of best base at the position. For AGTCCTTGATAAA, the binding signal was 5.41 Kd / Kd of best base at the position. In the case of AGTCTTTGATCAA, the binding signal is reported as 2.02 Kd / Kd of best base at the position. For AGTCTCTGATAAA, the binding signal was 9.73 Kd / Kd of best base at the position. In the case of AGTCTTTGGTAAA, the binding signal is reported as 1.21 Kd / Kd of best base at the position. AGTCTTTGATACA was tested, and the binding signal was 2.07 Kd / Kd of best base at the position. In the case of AGTCTTTGATATA, the binding signal is reported as 1.14 Kd / Kd of best base at the position. With AGTCTTTGATAAG the binding signal was 3.01 Kd / Kd of best base at the position. In the case of AGTCTTTAATAAA, the binding signal is reported as 4.58 Kd / Kd of best base at the position. For AGTCTTTGACAAA, the binding signal was 4.34 Kd / Kd of best base at the position. In the case of AGTCTTTGAAAAA, the binding signal is reported as 2.52 Kd / Kd of best base at the position. AGTCTTCGATAAA was tested, and the binding signal was 7.5 Kd / Kd of best base at the position. With AATCTTTGATAAA the binding signal was 6.88 Kd / Kd of best base at the position. With ACTCTTTGATAAA the binding signal was 1.97 Kd / Kd of best base at the position. With ATTCTTTGATAAA the binding signal was 1.9 Kd / Kd of best base at the position. AGTCTTTGATAAA was tested, and the Kd was about 73 nM. With AGTCTTGGATAAA the binding signal was 5.87 Kd / Kd of best base at the position. With AGTCTTTGAGAAA the binding signal was 1.72 Kd / Kd of best base at the position. In the case of AGACTTTGATAAA, the binding signal is reported as 1.18 Kd / Kd of best base at the position. In the case of GGTCTTTGATAAA, the binding signal is reported as 1.08 Kd / Kd of best base at the position. With AGTCTTTGATAGA the binding signal was 1.78 Kd / Kd of best base at the position.
